Dicer inh: human Dicer pre-microRNA cleavage inhibition. z-score at 25 µM. 6% of 47,000 active. AID 1347074. Q9UPY3. cat-ELCCA pre-miR-21 Dicer processing, chemiluminescence; hits give high values; in the data active means z-score above about 3, passing the limit was not always enough;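 further: plate controls were vehicle for no effect and no enzyme for full effect; higher signal means more uncleaved substrate so more Dicer inhibition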
Starred values were filed as active, the others as inactive. The entries come from a sample that favours hits as a whole.

SMILES	Dicer inh
Cn1c(=O)n(CC(=O)O)c(=O)c2c1nc1n2CCCN1c1ccc(Cl)cc1	3*
CC(C)S(=O)(=O)c1csc(NC(=O)Nc2ccc(C(F)(F)F)cc2)c1	2.2
Cc1cccc(Nc2nc(-c3ccc(O)c(O)c3)cs2)n1	5.2*
CSc1scc(-c2cccc(Cl)c2)c1C#N	-0.55
COc1ccccc1-c1cc(C(=O)O)c2ccccc2n1	-0.51
CSc1nsc(SC)c1C(N)=O	0.5
COc1ccc(Nc2ncc(F)c(Nc3ccc(OC)cc3)n2)cc1	0.05
CCOC(=O)C1CCN(C2CC(=O)N(c3ccc(Cl)cc3)C2=O)CC1 (centres undefined)	-0.55
Nc1nc(-c2cccnc2)ncc1S(=O)(=O)c1ccc(C(F)(F)F)cn1	5.2
CSc1sc(-c2ccnc(SCC(=O)c3ccc(Cl)cc3)n2)c(-c2ccccc2)c1C#N	-0.62
N#CC1=C(SCC(N)=O)NC(=O)CC1c1ccccc1Cl (centres undefined)	1.2
CC(C)c1ccc(NC(=S)NNC(=O)NC(=O)c2csc([N+](=O)[O-])c2)cc1	4.7*
Cc1cc(C)n2c(SCC(C)C)nnc2n1	-0.03
O=C(CCCC(=O)c1ccccc1)c1ccccc1	-2.2
COc1ccc(C(=O)N2CCSC2=S)cc1OC	3.5*
COc1ccc(C2CC(C(F)(F)F)n3ncc(C(N)=O)c3N2)cc1 (centres undefined)	0.95
NC(=O)C1CCN(C(=S)NC2CC3C=CC2C3)CC1 (centres undefined)	-0.16
O=C(O)CSc1nc2ccccc2s1	-1.8
COc1ccc(O)c(C2=NN3C(C2)c2cccc(OC)c2OC3c2cccs2)c1 (centres undefined)	3.5*
CC1CN(Cc2c(O)ccc3c(=O)c(-c4ccccc4)coc23)CC(C)O1 (centres undefined)	27
CCc1ccc(S(=O)(=O)Nc2ccc3oc(=O)sc3c2)cc1	7.9*
Cc1ccc(S(=O)(=O)N2CCN(Cc3cc(C(C)C)ccc3O)CC2)cc1	0.25
CCOC(=O)c1ccc(CSc2n[nH]c(C)n2)o1	-1
O=S(=O)(O)c1cccc2cccc(Cl)c12	-0.45
CCOC(=O)c1c(N)n(C2CCCCC2)c2nc3ccccc3nc12	-3.2
SMILES	Dicer inh
CC(C)CSc1scc(-c2ccc(Cl)cc2)c1C#N	19
CN(C)/C=C(\C#N)S(=O)(=O)c1cccs1	-1.8
Cn1c(=O)n(Cc2ccccc2)c(=O)c2c1ncn2CCO	1.2
C#CCNC(=O)Nc1csc([N+](=O)[O-])c1	0.22
CCS(=O)(=O)c1c(S(=O)(=O)CC)c2cc(C(C)(C)C)ccn2c1C(=O)c1ccc(OC)cc1	5*
Fc1ccc(-c2nc3c4c5c(sc4ncn3n2)CCCC5)cc1	4*
O=C1CC(Nc2ccccc2)C(=O)N1c1ccc(N2CCOCC2)cc1 (centres undefined)	-0.25
CCC(CNCCO)Nc1nc2c(c(=O)n(C)c(=O)n2C)n1Cc1ccccc1 (centres undefined)	-0.22
O=c1cc(-c2ccccc2)nc2nc[nH]n12	1.1
O=C1/C(=C/c2ccc(Cl)cc2)N=C(c2ccccc2)N1CCc1ccc(Cl)cc1	4.2*
COCCCNC(=S)NNS(=O)(=O)c1ccc(C)cc1	0.29
CC(C)(C)NC(=O)Cn1c(=O)oc2ccc(Cl)cc21	-1
Cc1ccc(C(=O)COC(=O)c2cccc(N3C(=O)c4c(C)nc5ccccc5c4C3=O)c2)cc1	0.43
CCOC(=O)c1sc(SC)c(S(C)(=O)=O)c1N	-0.95
COC(=O)Nc1cc(C)nc2ccccc12	-0.2
Cc1ccc2ncnc(NC(CO)C(=O)O)c2c1 (centres undefined)	1.8
CSc1nc(N)nc(CSc2ccc(Cl)cc2)n1	-1.9
CC1=NN(c2ccccc2)C(=O)/C1=C\c1c(C)[nH]n(-c2ccccc2)c1=O	-0.36
Cc1ccc2c(c1)CCCN2C(=O)c1scc(S(=O)(=O)c2ccc(Cl)cc2)c1C	-1.7
CC(C)(C)C(=O)Nc1nc(NC(=O)C(C)(C)C)nc(-c2ccccc2C(F)(F)F)n1	0.27
OCC1NCC(O)C(O)C1O (centres undefined)	-5.8
CCc1ccc(S(=O)(=O)N(C(=O)c2cccnc2)c2ccc3oc(=O)sc3c2)cc1	6.2*
Cn1c(-c2ccccc2)cnc1NCc1cc(Br)ccc1F	1.1
O=C(CSc1nc2ccccc2nc1N1CCOCC1)N1CCOCC1	4.9*
Cn1ccnc1Sc1cnc(SCC(=O)c2ccc(Cl)cc2)nc1-c1ccc(Cl)cc1	-2
SMILES	Dicer inh
Cc1ccc(C)n1-c1ccc(Cl)c(C(=O)O)c1	8.2*
Cc1ccc(S(=O)(=O)Nc2cccc3cccc(Br)c23)cc1	3.1*
CC(C)CNc1nc2c(c(=O)[nH]c(=O)n2C)n1C(C)C	0.88
O=C(NCc1cccnc1)c1ccc([N+](=O)[O-])o1	-0.63
COC(=O)c1ccsc1NC(=O)CN1c2cccc3cccc(c23)S1(=O)=O	1.9
CC1(C)OC(=O)NC1=O	30
O=C1NC(c2cccc([N+](=O)[O-])c2)Nc2ccccc21 (centres undefined)	-1.2
CCOC(=O)c1[nH]c(C)c(C(C)=O)c1-c1ccccc1	-0.29
Cc1ccc(S(=O)(=O)/N=S2/CCCSC2)cc1 (centres undefined)	-0.63
Cc1oc(S(=O)(=O)N2CCCC2)cc1C(=O)Nc1ccccc1N1CCOCC1	0.43
Cc1nnc(N2C(=O)C(O)=C(C(=O)c3cccs3)C2c2ccc(Cl)cc2)s1 (centres undefined)	0.95
CC(C)=N/N=C1/N=C(c2ccc(Cl)cc2)CS1	5.2*
CC(C)c1ccc(N2C=Nc3ccc(C(C)C)cc3C2)cc1	0.31
CC1CN(/C=C(\C#N)S(=O)(=O)c2ccc(Br)cc2)CC(C)O1 (centres undefined)	-0.3
O=C(CC1C(=O)NCCN1C(=O)c1ccccc1)Nc1ccc(F)cc1 (centres undefined)	2.9
Cc1nc2cc(Cl)ccc2c(=O)n1CC1CCCO1 (centres undefined)	-1
COC(=O)c1ccccc1NC(=S)N(N)CCO	-0.19
O=c1oc(/C=C/c2ccco2)nc2ccccc12	18*
Cc1ccc(C(=O)Nc2cnc3sc4cc(Cl)ccc4n3c2=O)cc1	1.6
CC(C)(C)S(=O)(=O)/C(C#N)=C/Nc1ccc(Cl)cn1	1.1
CCNCC1OCCc2ccccc21 (centres undefined)	2.3
CCc1ccc(C2C(C(=O)OCC3CCCO3)=C(C)NC3=C2C(=O)CC(c2cccs2)C3)s1 (centres undefined)	2.9
CCOC(=O)c1c(C)n(-c2ccc(N(C)C)cc2)c2ccc(O)cc12	6.6*
CCOc1ccc(C(Nc2ccccn2)c2ccc3ccc(C)nc3c2O)cc1C (centres undefined)	3.5*
CC1CCN(C(=O)C(C(=O)c2ccc(Br)cc2)n2ccccc2=O)CC1 (centres undefined)	-0.31
SMILES	Dicer inh
Cc1cc(OCOc2ccc(Cl)c(C)c2)ccc1Cl	-1.3
COc1ccc(N2C(=O)C3C4c5ccccc5C(c5ccccc54)C3C2=O)cc1 (centres undefined)	1.5
Cc1nc(Cc2ccc([N+](=O)[O-])cc2)no1	-0.85
O=C1CC(c2ccc(F)cc2)Sc2ccccc2N1 (centres undefined)	-1.2
CCN(CCC#N)C(=S)Nc1cccc2ccccc12	-2
COCCCNC(=S)Nc1cc(C)ccc1NS(=O)(=O)c1ccc(C)cc1	-0.59
CCOc1ccc(S(=O)(=O)Nc2c(C)n(C)n(-c3ccccc3)c2=O)cc1	0.71
O=C1CC(N2CCN(c3ccccc3)CC2)C=C1Nc1ccc(Cl)cc1 (centres undefined)	1.9
Cc1ccc(S(=O)(=O)Nc2cc(Cl)c3oc(=O)sc3c2)cc1	11*
O=C(c1cccnc1)N1CCN(C(=O)c2ccco2)CC1	4.7*
CN(NC(=O)c1ccccc1)c1ncc(Cl)cc1C(F)(F)F	0.09
CCOC(=O)C1=NN(c2ccc(C)cc2)/C(=C/C2=NCCc3cc(OC)c(OC)cc32)S1	4.4*
Cc1nn2c3c(cnc2c1-c1ccc(F)cc1)C(=O)CC(c1ccco1)C3 (centres undefined)	1
N[C@@H](Cc1c[nH]c2ccccc12)C(=O)O	-1.1

From PubChem BioAssay
